± gives the standard deviation of the averaged measurements. In all, about 25,000 sequences were measured (“ln(normalized median fluorescence intensity)”: median about 8.9, highest 2% from about 10 on). Many of the other results were omitted from the sample, so the highest values are more common in it than they were.
system: PfAP2-LT AP2 domain (GST-tagged); test: gcPBM binding intensity (ln(normalized median fluorescence intensity)); higher = stronger DNA binding
In short: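 The highest Masliner-normalised natural-log median intensity across replicate spots of either probe orientation is reported as binding intensity. GST-tagged P. falciparum DNA-binding domains expressed in E. coli were applied for 1 h to an Agilent 4 × 180k array of primer-extended double-stranded 36-bp intergenic genomic probes plus negative controls, and bound protein was detected with Alexa488 anti-GST antibody and scanned at 488 nm.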

Sequence	gcPBM binding intensity (ln)
TATATATATTTATGTTGTACAAAATATTATTACGTA [XGTACX_site5384]	8.57 ± 0.36
TATAAAAGGAAACACACACACATATATATATATATA [CACACA_site939]	10.2 ± 0.32
AAGACTGCACTTTAAGCACACAAATATATTTTTTTT [CACACA_site8337]	8.86 ± 0.38
AGACATATAATATATACACACATATATATATATATA [CACACA_site1066]	9.93 ± 0.085
AAAACAAACCCATTTACACACATAAATAAATCAATT [CACACA_site6126]	9.38 ± 0.3
AAATAAATAAATTAACGTACATAATAACATTAATAT [XGTACX_site8567]	8.86 ± 0.47
AAAAAAAAAAAAAACACACACACATAGACCTCCAAT [CACACA_site3563]	10.2 ± 0.26
AACAGACATACATACACACATACATACAGACATACA [CACACA_site1942]	9.64 ± 0.45
GATATGATTAACTTATGTTATTCTTGATGATTACGT [CACACA_negctrl_site354]	8.86 ± 0.38
TGGTAATACCCATACACACACACATACACATATATA [CACACA_site8877]	9.76 ± 0.32
TTTAAAACCTTACATACACACAAATATGTAAATATA [CACACA_site6464]	8.75 ± 0.42
CATACATACGGACACACACACATATATATATATATA [CACACA_site5598]	10.3 ± 0.15
ATAAATTAACATTAAAGTACATTTTAATAAATATTA [XGTACX_site3647]	8.31 ± 0.52
TATATCTTAATATACACACACACATATATATATATA [CACACA_site4968]	9.71 ± 0.014
CAACAAAAGAAACACACACACACAAACACAAAAAAA [CACACA_site3389]	9.91 ± 0.16
ACATATAAATTATATACACACAATAATATATATATA [CACACA_site1384]	9.01 ± 0.39
TACATATACATATACACACACACACCCAAATAAATA [CACACA_site1344]	10.04 ± 0.05
AATACATACAGACACACACACACATATATATATATA [CACACA_site3558]	10.36 ± 0.014
AAATGCGCCATGTGTACACATATATATATATATATA [CACACA_site4649]	10.1 ± 0.18
ATTCTTAAATGTGGTTGTACATATTATCACCTTTAA [XGTACX_site8188]	8.75 ± 0.42

Sequence	gcPBM binding intensity (ln)
GTAAAAAAAGAGCACACACACAAAAACACCCACAAA [CACACA_site1292]	10.3 ± 0.23
TGGTTACTGTCATTAGTTATTTCTTGTTGACAATTA [CACACA_negctrl_site416]	8.79 ± 0.41
TATGATTTTTATATATGTACGTATGGTGTTTTACAA [XGTACX_site6100]	8.76 ± 0.41
ACATTCTATACATACACACCCACACCCAAAAAAAAA [CACACA_site863]	9.59 ± 0.042
ATGTTATATTTTTTTATACACACTGGAATATATAAA [CACACA_site215]	8.64 ± 0.34
CGCACTAAAAAACACACACACACACCCATATATATA [CACACA_site4152]	10.2 ± 0.29
TACTTCATTCATTTTACACACATATAAACCCTTTTA [CACACA_site3229]	9.15 ± 0.47
AAAAAAAAAAAAAATATATATATATATATATATATA [CACACA_negctrl_site540]	10.1 ± 0.25
TACACAAGAAAATTCACACACACACCGATATATATA [CACACA_site6008]	9.87 ± 0.16
TATACACCCGGACACACACACATATATATATATATA [CACACA_site5030]	10.36 ± 0.028
TTCGTTATATTTTGATGTACTGATTCATATATATAT [XGTACX_site1835]	9.09 ± 0.42
AATAAATTTAGACACACACACACATATAAATAAATA [CACACA_site6531]	10.1 ± 0.23
AAAAAAATTACATATCCATTTTAACATAATAAATAG [GTGCAC_negctrl_site618]	8.33 ± 0.45
AATAATAATTTAAAAAGTACATTCTAATAAACACGT [XGTACX_site1444]	8.78 ± 0.52
CGCATACACGGACACACACACACATATATATATATA [CACACA_site4520]	10.23 ± 0.071
CACGCATACAGACACACACACACACCGATATATATA [CACACA_site8113]	10.1 ± 0.37
TTTGAACATTTTGCAAGTACAAAAAAATAATATATC [XGTACX_site8079]	8.65 ± 0.42
GTAATTATTAATAAAACATGCGTATAAAATTTTCTC [TGCATGCA_site50]	8.62 ± 0.46
AAATAAAGCACACCGACACACACATATATATATATA [CACACA_site8256]	10.03 ± 0.057
TTTAATCATATGTTATATAATAAGCCCCCCCCCCAA [CACACA_negctrl_site486]	10.2 ± 0.17

Sequence	gcPBM binding intensity (ln)
TATTTATTTAAAGGCACACATATTTTTATACTTTCT [CACACA_site3163]	8.79 ± 0.49
TTCGTCTTTTTTCTCACACACCCTTTTTATTAAAAG [CACACA_site7225]	9.05 ± 0.6
TAAATACATTTATGTACACACACATAGATGTATATT [CACACA_site5618]	9.22 ± 0.36
AAAAAAAAAAAAAACACACACACAAATACAAATACA [CACACA_site414]	9.9 ± 0.36
TAAATAAGGAAGGAAACACACATTAAAAAATAAATA [CACACA_site618]	8.84 ± 0.59
AAAAAAAAAAGACACACACACACACGGACACATACA [CACACA_site7363]	10.3 ± 0.13
AAAGGTTTATCTGATACACACATAAGTGATCAGGTT [CACACA_site6233]	8.83 ± 0.33
AAAAAAAAAAAAAACACACACACACCCAAATACATA [CACACA_site708]	9.99 ± 0.24
AAGAGAAATGGGCACACACACACATATTATAGATAT [CACACA_site6828]	9.8 ± 0.21
TAAAAGAAATAATATACACACATATATAAAAATAAA [CACACA_site1329]	8.94 ± 0.41
TTTAAATACAGACATACACACATACACCCACATATA [CACACA_site8078]	9.61 ± 0.15
AAGTAATCATCATAAAGTACTAAATTATATTGTCAA [XGTACX_site5841]	8.67 ± 0.37
GTTTGGTGGTGTTTTGGTACGTACGGGGGGGTATGT [XGTACX_site1983]	10.9 ± 0.18
ATGTAGACTGAAACCACACACACATATATATATATA [CACACA_site606]	10.2 ± 0.2
TACATACACAGACACACACACATATATATATATATA [CACACA_site3557]	10.1 ± 0.19
TATAGATACATATACACACACACACCCACATATATA [CACACA_site3436]	9.94 ± 0.11
GTATATATGTATGTATGTACGTATATAGTTATGTAT [XGTACX_site6769]	8.98 ± 0.3
ATTGTATAAAAATGTACATGCAATAAATTTAGTTCT [TGCATGCA_site675]	8.77 ± 0.42

— the supplement of paper PMC11417369
